Source: PubChem BioAssay
The source made the active and inactive calls.

Experiments:
[1] = binders of probe aFSTL3 on microarray, primary screen, stem cell growth factor project, biochemical, small-molecule microarray, fluorescence 635/667 (AID 1064); settings: higher = more signal;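 note: measures binding of the biotinylated anti-FSTL3 antibody to printed compounds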
[2] = binders from COS7 lysate, DM2A8 probe, primary screen, torsin A project, cell lysate, small-molecule microarray, fluorescence 635/667 (AID 1065); settings: higher = more signal, COS7 lysate expressing mutant human TOR1A
[3] = binders of probe aFGF2 on microarray, primary screen, stem cell growth factor project, biochemical, small-molecule microarray, fluorescence 635/667 (AID 1067); settings: higher = more signal;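 note: measures binding of biotinylated aFGF2 protein to printed compounds on slides; z-score merges feature fluorescence and signal-to-noise across triplicate slides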
[4] = binders of probe aFGF10 on microarray, primary screen, stem cell growth factor project, biochemical, small-molecule microarray, fluorescence 635/667 (AID 1071); settings: higher = more signal;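 note: score merges 667 nm spot intensity and signal to noise from triplicate slides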
[5] = molecular target: Neurogenic locus notch homolog protein 2 (Homo sapiens) (UniProt Q04721); experiment: Notch2 binders on small-molecule microarrays, primary screen, biochemical, small-molecule microarray, 635 nm fluorescence, stem cell growth factors (AID 1073); settings: Notch2 binding, higher = more signal
[6] = molecular target: Pro-neuregulin-1, membrane-bound isoform (Homo sapiens) (UniProt Q02297); experiment: NRG1 binders on small-molecule microarrays, primary screen, psychiatric disease protein project, biochemical, small-molecule microarray, fluorescence 635/667 (AID 1075); settings: NRG1 binding, 635 nm fluorescence, higher = more signal;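 note: score combines 667 nm spot fluorescence with signal to noise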
[7] = system: Neuregulin-1 EGF-like domain; experiment: binders of neuregulin-1 EGF-like domain, primary screen, biochemical, small-molecule microarray, 635 nm fluorescence (AID 1081); settings: small-molecule microarray binding, higher = more signal;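 note: binding of the protein to compounds printed on small-molecule microarray slides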
[8] = FRG1 promoter luciferase signal modulators, primary screen, FRG1 inhibition for FSHD, cell-based, C2C12 myotubes, firefly/Renilla luciferase, luminescence (AID 1084); settings: higher = more signal, called active from +8 up or from −8 down
[9] = binders of probe aFST on microarray, primary screen, stem cell growth factor project, biochemical, small-molecule microarray, fluorescence 635/667 (AID 1086); settings: higher = more signal;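 note: score merges 667 nm fluorescence with signal-to-noise of each printed compound spot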
[10] = binders of probe aHhip on microarray, primary screen, stem cell growth factor project, biochemical, small-molecule microarray, fluorescence 635/667 (AID 1087); settings: higher = more signal;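 note: score merges spot fluorescence at 667nm with spot signal to noise ratio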
[11] = system: PRMT1 (protein arginine N-methyltransferase 1); experiment: PRMT1 binders on small-molecule microarrays, primary screen, biochemical, small-molecule microarray, 635 nm fluorescence (AID 1088); settings: small-molecule microarray binding, higher = more signal;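 note: binding of Prmt1 protein to compounds spotted on small-molecule microarray slides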
[12] = yeast growth modulation, basal conditions, primary screen, YJM789 clinical isolate, OD600, 24 h (AID 1089);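 note: growth of clinical yeast isolate S. cerevisiae YJM 789 seeded 1000 cells per well; test concentration not given here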; settings: S. cerevisiae YJM789 growth, higher = more signal, called active from +8 up or from −8 down
[13] = fission yeast growth modulation, primary screen, strain 972, OD600, 24 h, no modulator (AID 1090);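 note: basal condition with compound alone and no growth modifier present; test concentration not given here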; settings: S. pombe 972 growth, higher = more signal, called active from +8 up or from −8 down
[14] = S. cerevisiae growth modulation with rapamycin, primary screen, strain BY4716, OD600, 96 h (AID 1091); settings: higher = more signal, called active from +8 up or from −8 down; note: test concentration not given here
[15] = molecular target: Torsin-1A-interacting protein 2 (Homo sapiens) (UniProt Q8NFQ8); experiment: LULL1 binders on small-molecule microarray, primary screen, cell lysate, human LULL1 lysate, 635/667 nm fluorescence (AID 1092); settings: hLULL1 lysate binding, 635 nm fluorescence, higher = more signal;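 note: probe is lysate of COS7 cells overexpressing human LULL1; score merges per-feature 667 nm fluorescence with signal-to-noise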
[16] = E. coli growth modulation, two-sided OD650, primary screen, E. coli filamentation project, strain DRC41, 24 h (AID 1093); settings: OD650, 24 h, higher = more signal, called active from +8 up or from −8 down;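 note: MC1000 strain lacking acrAB efflux and sulA so SOS filamentation is blocked; test concentration not given here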
[17] = small-molecule microarray binders of probe aLefty2, primary screen, biochemical, biotinylated probe, 635/667 nm fluorescence (AID 1094); settings: higher = more signal;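 note: score merges spot fluorescence near 667 nm with spot signal-to-noise ratio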
[18] = system: Noggin (protein binding on small-molecule microarray); experiment: Noggin binders on small-molecule microarray, primary screen, biochemical, 635/667 nm fluorescence (AID 1095); settings: 635 nm fluorescence, higher = more signal;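 note: score merges 667 nm feature fluorescence with signal to noise over triplicate slides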
[19] = molecular target: Neurogenic locus notch homolog protein 3 (Homo sapiens) (UniProt Q9UM47); experiment: NOTCH3 binders on small-molecule microarray, primary screen, biochemical, 635/667 nm fluorescence (AID 1096); settings: NOTCH3 binding, 635 nm fluorescence, higher = more signal
[20] = small-molecule microarray binders of probe aEGFR, primary screen, biochemical, biotinylated probe, 635/667 nm fluorescence (AID 1097); settings: higher = more signal;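 note: probe is a biotinylated anti-EGFR antibody binding compounds printed on slides; score combines fluorescence near 667 nm and signal to noise of each spot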

Chain of Torsin-1A-interacting protein 2 (Homo sapiens) (Q8NFQ8 whole entry, looked up): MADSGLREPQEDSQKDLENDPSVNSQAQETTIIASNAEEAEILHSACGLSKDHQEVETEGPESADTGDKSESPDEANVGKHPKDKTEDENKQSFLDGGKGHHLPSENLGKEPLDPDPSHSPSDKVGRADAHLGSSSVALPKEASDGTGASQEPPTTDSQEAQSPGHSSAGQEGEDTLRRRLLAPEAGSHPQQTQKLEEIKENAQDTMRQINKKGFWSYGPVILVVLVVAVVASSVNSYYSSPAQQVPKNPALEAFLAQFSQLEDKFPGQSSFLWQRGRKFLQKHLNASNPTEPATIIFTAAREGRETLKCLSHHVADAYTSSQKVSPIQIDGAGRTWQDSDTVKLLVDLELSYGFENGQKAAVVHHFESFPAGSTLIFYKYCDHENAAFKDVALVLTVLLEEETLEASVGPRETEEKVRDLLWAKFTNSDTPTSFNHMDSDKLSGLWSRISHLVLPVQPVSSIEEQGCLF
Chain of Pro-neuregulin-1, membrane-bound isoform (Homo sapiens) (Q02297 whole entry, looked up, the tested form may be a part, canonical isoform): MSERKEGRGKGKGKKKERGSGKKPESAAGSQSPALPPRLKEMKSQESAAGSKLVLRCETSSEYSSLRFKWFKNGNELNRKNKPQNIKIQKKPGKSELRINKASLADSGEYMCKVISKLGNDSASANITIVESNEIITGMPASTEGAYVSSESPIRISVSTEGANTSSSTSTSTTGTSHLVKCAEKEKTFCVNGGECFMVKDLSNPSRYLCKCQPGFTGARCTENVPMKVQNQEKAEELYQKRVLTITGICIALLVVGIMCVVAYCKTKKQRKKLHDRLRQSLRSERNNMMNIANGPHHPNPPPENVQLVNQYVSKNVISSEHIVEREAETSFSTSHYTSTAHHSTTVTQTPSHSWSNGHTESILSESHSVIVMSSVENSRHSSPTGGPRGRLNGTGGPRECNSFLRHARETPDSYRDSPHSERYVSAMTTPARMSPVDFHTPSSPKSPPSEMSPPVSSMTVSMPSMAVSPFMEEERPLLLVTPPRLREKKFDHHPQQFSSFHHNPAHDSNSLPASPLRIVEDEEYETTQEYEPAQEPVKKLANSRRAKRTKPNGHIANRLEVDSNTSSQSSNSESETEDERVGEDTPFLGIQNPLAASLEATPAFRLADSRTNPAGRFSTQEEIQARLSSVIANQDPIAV
Chain of Neurogenic locus notch homolog protein 2 (Homo sapiens) (Q04721 whole entry, looked up, canonical isoform): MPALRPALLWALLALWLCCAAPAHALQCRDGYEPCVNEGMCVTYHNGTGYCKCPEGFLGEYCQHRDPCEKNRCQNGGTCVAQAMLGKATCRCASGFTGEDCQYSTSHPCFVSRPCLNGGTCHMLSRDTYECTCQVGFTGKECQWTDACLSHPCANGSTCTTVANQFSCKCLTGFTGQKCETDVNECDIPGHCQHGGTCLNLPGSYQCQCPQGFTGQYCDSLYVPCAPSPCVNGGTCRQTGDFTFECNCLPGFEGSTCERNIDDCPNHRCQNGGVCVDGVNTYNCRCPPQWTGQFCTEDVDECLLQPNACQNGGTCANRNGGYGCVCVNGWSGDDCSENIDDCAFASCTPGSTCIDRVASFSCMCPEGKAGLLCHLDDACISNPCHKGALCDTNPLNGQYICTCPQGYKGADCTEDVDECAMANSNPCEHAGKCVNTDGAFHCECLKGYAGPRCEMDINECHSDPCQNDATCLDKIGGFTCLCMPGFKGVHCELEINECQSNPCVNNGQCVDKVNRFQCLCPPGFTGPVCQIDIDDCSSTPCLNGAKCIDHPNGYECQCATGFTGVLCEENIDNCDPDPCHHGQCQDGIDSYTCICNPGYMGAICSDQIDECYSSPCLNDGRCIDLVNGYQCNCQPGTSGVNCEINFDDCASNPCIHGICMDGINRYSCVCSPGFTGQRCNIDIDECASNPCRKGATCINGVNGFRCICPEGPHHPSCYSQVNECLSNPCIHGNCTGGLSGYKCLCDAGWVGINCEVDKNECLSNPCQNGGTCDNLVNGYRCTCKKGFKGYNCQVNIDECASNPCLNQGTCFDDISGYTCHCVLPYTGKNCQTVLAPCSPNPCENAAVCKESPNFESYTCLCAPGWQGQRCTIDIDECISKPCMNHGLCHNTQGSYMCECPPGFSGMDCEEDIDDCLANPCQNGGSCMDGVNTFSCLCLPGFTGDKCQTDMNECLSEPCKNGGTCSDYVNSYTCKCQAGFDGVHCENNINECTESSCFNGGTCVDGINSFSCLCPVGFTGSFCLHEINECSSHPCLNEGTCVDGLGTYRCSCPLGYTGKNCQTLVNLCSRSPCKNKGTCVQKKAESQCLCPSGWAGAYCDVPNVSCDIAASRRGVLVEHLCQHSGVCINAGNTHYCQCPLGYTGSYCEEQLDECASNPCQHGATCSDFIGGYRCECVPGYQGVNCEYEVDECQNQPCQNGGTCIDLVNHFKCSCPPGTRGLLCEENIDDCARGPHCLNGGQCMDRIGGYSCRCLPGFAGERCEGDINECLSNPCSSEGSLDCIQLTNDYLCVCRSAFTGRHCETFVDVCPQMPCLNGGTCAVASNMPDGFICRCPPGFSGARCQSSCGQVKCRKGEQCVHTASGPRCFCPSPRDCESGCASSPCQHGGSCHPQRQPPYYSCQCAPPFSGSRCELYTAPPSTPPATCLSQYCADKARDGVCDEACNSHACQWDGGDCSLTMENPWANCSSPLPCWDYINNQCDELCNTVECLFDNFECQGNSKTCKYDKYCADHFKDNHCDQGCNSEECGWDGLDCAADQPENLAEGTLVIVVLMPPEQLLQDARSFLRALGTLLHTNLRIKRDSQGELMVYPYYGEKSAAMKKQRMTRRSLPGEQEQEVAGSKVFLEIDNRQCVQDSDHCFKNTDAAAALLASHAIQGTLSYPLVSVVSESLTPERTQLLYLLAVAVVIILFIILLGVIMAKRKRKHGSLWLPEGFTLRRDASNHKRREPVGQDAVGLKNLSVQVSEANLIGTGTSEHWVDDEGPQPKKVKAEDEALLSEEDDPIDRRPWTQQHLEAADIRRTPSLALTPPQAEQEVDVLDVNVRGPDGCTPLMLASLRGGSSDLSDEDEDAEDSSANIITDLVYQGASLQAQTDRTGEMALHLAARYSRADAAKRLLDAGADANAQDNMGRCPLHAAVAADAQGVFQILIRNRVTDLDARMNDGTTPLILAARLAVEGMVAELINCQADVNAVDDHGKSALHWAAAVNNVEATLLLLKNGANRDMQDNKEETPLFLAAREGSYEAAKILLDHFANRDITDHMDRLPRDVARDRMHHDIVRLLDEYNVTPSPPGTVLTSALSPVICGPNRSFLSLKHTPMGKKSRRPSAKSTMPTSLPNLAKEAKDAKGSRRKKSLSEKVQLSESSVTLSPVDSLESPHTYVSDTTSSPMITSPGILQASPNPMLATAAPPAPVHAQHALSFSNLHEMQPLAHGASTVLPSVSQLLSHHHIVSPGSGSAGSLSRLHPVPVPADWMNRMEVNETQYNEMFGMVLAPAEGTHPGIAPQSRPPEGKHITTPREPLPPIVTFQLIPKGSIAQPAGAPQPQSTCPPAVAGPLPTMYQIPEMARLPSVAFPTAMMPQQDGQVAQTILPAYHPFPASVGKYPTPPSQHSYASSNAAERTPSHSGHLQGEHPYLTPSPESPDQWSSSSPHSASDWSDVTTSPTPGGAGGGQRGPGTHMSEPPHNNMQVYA

| SMILES | composite z-score [1] | composite z-score [2] | composite z-score [3] | composite z-score [4] | composite z-score [5] | composite z-score [6] | composite z-score [7] | z-score [8] | composite z-score [9] | composite z-score [10] | composite z-score [11] | z-score [12] | z-score [13] | z-score [14] | composite z-score [15] | z-score [16] | composite z-score [17] | composite z-score [18] | composite z-score [19] | composite z-score [20] |
| --- | --- | --- | --- | --- | --- | --- | --- | --- | --- | --- | --- | --- | --- | --- | --- | --- | --- | --- | --- | --- |
| COc1cccc([C@H]2Oc3ccc(OC)cc3C(=NOC[C@@H](C)[C@H](OCc3ccccc3)C(C)C)[C@@H]2O)c1 | -0.108 | 0.435 | -0.004 | 0.431 | 0.203 | -0.201 | 0.686 | 3.29 (inactive) | 1.33 | 0.0274 | 0.169 | 0.0741 (inactive) | 0.399 (inactive) | 0.588 (inactive) | 0.77 | -0.0364 (inactive) | -0.341 | 0.0758 | 0.0869 | 0.0229 |
| CCCNC(=O)OC[C@H]1O[C@H](CCON=C(C)CCC(=O)OC[C@H]2O[C@H](c3ccccc3)C=C[C@@H]2Oc2ccc(OC)cc2)C=C[C@@H]1Oc1ccc(OC)cc1 | -0.302 | 0.21 | -0.127 | -0.178 | -0.843 | -0.311 | -0.731 | 0.862 (inactive) | 0.0494 | -0.0618 | -1.37 | -1.66 (inactive) | 0.702 (inactive) | -0.59 (inactive) | -1.09 | 0.0967 (inactive) | -0.0982 | -0.184 | -0.619 | -0.042 |
| CO[C@H]1COC(=O)CC=C[C@H](C)[C@@H](OC)COC(=O)[C@@H](C)COC(=O)CC=C[C@@H]1C | -0.834 | 2.17 | -0.152 | -0.938 | -1.22 | -0.652 | -0.513 | -0.862 (inactive) | 0.0281 | 0.106 | 1.48 | 0.235 (inactive) | -1.41 (inactive) | -0.487 (inactive) | -0.108 | -0.176 (inactive) | -0.235 | 2.04 | -0.399 | -0.0171 |
| C=CC[C@@H]1C=C[C@H](ON=C[C@@H](C)[C@H](OCc2ccccc2)C(C)C)[C@@H](CO)O1 | -0.227 | -0.14 | 0.342 | -0.433 | -1.1 | -0.241 | -0.255 | 0.715 (inactive) | -0.0578 | -0.0618 | 0.261 | -1.46 (inactive) | -3.98 (inactive) | -0.515 (inactive) | 0.602 | 0.15 (inactive) | -0.228 | -0.244 | -0.0585 | -0.146 |
| O=C(NN=C1C[C@@H](O)[C@@H](O)[C@@H]2[C@@H]3C(=O)N(C[C@@H]4CCCO4)C(=O)[C@@H]3CC[C@H]12)OCc1ccccc1 | 0.0589 | 0.349 | -0.118 | -0.0255 | -0.248 | -0.117 | -0.637 | -0.361 (inactive) | 0.556 | -0.0994 | -0.166 | 0.387 (inactive) | 0.499 (inactive) | -0.186 (inactive) | 0.126 | 0.52 (inactive) | 0.0061 | -0.284 | -0.696 | -0.19 |
| COC(=O)CC=C[C@@H](C)[C@@H](C=NOCC[C@@H]1C=C[C@H](OC(C)=O)[C@@H](COC(C)=O)O1)OC | -0.413 | 0.174 | 0.0144 | 0.502 | 0.193 | -0.0568 | 0.813 | 0.799 (inactive) | 0.0492 | 0.0053 | 1.08 | 0.355 (inactive) | -0.295 (inactive) | 0.474 (inactive) | 0.431 | -0.152 (inactive) | -0.0321 | 0.405 | 0.308 | 0.0754 |
| CCOC(=O)NN=C1C[C@@H](O)[C@@H](O)[C@@H]2[C@@H]3C(=O)N(c4ccc(F)cc4F)C(=O)[C@@H]3CC[C@@H]12 | -0.333 | 0.415 | -0.0659 | 0.281 | 0.493 | 0.594 | -0.0454 | -0.248 (inactive) | 0.627 | 0.0139 | -0.009 | 0.517 (inactive) | 0.733 (inactive) | -0.0512 (inactive) | 0.0129 | 0.783 (inactive) | -0.0347 | 0.139 | 0.578 | -0.124 |
| CO[C@@H]1C=CCC(=O)N2CCC[C@H]2C(=O)OC[C@@H](C)C(=O)OC[C@H]1C | -0.605 | 1.7 | -0.159 | 0.492 | 0.156 | -0.582 | 0.477 | -1.15 (inactive) | 0.274 | 0.238 | 0.865 | -0.0313 (inactive) | -1.32 (inactive) | -0.918 (inactive) | -0.334 | 0.872 (inactive) | -0.143 | 1.56 | -0.0741 | -0.0444 |
| CC(C)CON=C1C[C@@H](O)[C@@H](O)[C@@H]2[C@@H]3C(=O)N(C4CCCCC4)C(=O)[C@@H]3CC[C@H]12 | -0.475 | 0.6 | -0.0383 | 0.848 | 1.14 | 0.936 | 0.743 | -0.276 (inactive) | 0.272 | -0.169 | 1.42 | 0.0058 (inactive) | 0.303 (inactive) | -0.393 (inactive) | 1.1 | 0.411 (inactive) | -0.0396 | 0.683 | 1.13 | -0.0817 |
| CC(CCC(=O)OC[C@H]1O[C@H](C#Cc2ccccc2)C=C[C@@H]1Oc1ccc(C)cc1)=NO[C@H](C)c1cn([C@H](CO)Cc2ccccc2)nn1 | -0.544 | -0.0618 | -0.122 | 0.191 | 0.369 | 0.527 | 0.529 | 0.546 (inactive) | 0.337 | -0.211 | 1.05 | 1.62 (inactive) | -0.372 (inactive) | 1.31 (inactive) | 1.05 | 0.171 (inactive) | -0.239 | 0.689 | 0.695 | -0.17 |
